MsrA inhibitor = bovine MsrA enzyme inhibitors, primary screen, biochemical, absorbance, HTS; inhibition, % at 15.5 µM; actives 0.75% (n = 360,000); purified bovine MsrA, absorbance read-out; AID 651718, 2012;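 also: 0% = vehicle wells with enzyme and 100% = reference inhibitor wells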
PKA-R2B activ = activators of PKA-R2B holoenzyme, primary screen, biochemical, fluorescence polarization, Cy5-IP20, human | activation, % at 11.4 µM | actives 0.079% (n = 340,000) | AID 504700, 2011 | PKA-R2B holoenzyme dissociation; R2B truncated from residue 108, S112A mutant; 0% DMSO only, 100% 113 µM cGMP;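 active = activation above a cutoff set at the mean over all compounds plus 3 SD, cut at about 18% in these data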;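 also: higher means more holoenzyme dissociation and a rise in polarization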
Target sequence (P31323 whole entry, looked up, other chains not shown, the tested form may be a part): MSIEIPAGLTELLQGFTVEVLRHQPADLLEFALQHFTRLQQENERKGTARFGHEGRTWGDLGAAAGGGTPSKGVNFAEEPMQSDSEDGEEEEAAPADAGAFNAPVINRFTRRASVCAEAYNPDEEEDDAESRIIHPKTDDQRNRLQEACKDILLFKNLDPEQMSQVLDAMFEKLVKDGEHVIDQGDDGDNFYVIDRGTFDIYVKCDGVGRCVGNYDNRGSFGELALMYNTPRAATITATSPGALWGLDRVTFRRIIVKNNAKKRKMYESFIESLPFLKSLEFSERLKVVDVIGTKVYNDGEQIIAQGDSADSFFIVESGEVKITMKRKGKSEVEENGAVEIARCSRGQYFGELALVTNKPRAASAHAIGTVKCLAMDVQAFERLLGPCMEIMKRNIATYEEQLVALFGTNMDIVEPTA
PKA-R1A activ = activators of PKA-R1A holoenzyme, primary screen, biochemical, fluorescence polarization, Cy5-IP20, bovine R1A, mouse PKAc | cAMP-dependent protein kinase type I-alpha regulatory subunit (Bos taurus) + … | PKA-R1A dissociation; scaled: DMSO 0%, 113 µM cGMP 100% | activation, % at 11.4 µM | actives 0.083% (n = 340,000) | AID 504707, 2011;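 active = percent activation above the mean of all tested compounds plus 3 SD, cut at about 19% in these data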;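 also: higher means more PKAc released from R1A so a rise in polarization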
bovine MsrA act = bovine MsrA enzyme activators, primary screen, biochemical, absorbance, HTS; Methionine sulfoxide reductase A (Bos taurus); purified bovine MsrA, absorbance read-out; activation, % at 10.6 µM; actives 0.3% (n = 360,000); AID 602163, 2012; in the data active = activation above about 7.5%;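 also: 0% = vehicle and 100% = reference activator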
MsrA act confirm = bovine MsrA activators, retest, confirmation, biochemical, absorbance, HTS. AID 602270, 2012. actives 12% (n = 1,000). shares compounds with bovine MsrA act. activation, % at 10.6 µM. purified bovine MsrA, absorbance read-out; in the data active = activation above about 4%;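 also: enzyme coupled to thioredoxin and thioredoxin reductase with NADPH; 0% = vehicle wells and 100% = reference activator wells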
MsrA conf = bovine MsrA inhibitors, retest, confirmation, biochemical, absorbance, HTS | shares compounds with MsrA inhibitor | AID 651822, 2012 | purified bovine MsrA, absorbance read-out | actives 41% (n = 2,300) | inhibition, % at 15.5 µM;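 also: coupled to thioredoxin reductase with NADPH and selenocystamine and DMSO as substrate; 0% = vehicle only and 100% = full effect of reference inhibitor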
Starred values were filed as active, the others as inactive; . = no result given. Rows were chosen to be rich in hits. Some 1.1% of all compounds tested hit in one or more screens of this group. Rule as the data show it, unless noted: active = inhibition above about 4.5%; inactive = the rest.

SMILES	MsrA inhibitor	PKA-R2B activ	PKA-R1A activ	bovine MsrA act	MsrA conf	others
O=C(CSc1n[nH]c(=O)[nH]c1=O)N/N=C/c1ccccc1O	0	1	-12	1	.
Cc1cc(/C=C(\C#N)C(=O)N2CCCCC2)cc(C)c1O	4.8*	6	0	-5	3
CCOc1cc(N2CCOCC2)c(OCC)cc1NC(=O)COc1ccccc1[N+](=O)[O-]	-1	-6	2	0	.
COc1ccc(/C=N/N=C2\SCC(=O)N2c2c(C)n(C)n(-c3ccccc3)c2=O)cc1OC	5.7*	-5	-1	-5	4
COc1ccc(/C=N/Nc2nn3cnnc3c3ccccc23)cc1	5.1*	4	-2	-2	4
O=C(O)c1ccc(N/N=C/c2ccc(F)c(F)c2)cc1	7.9*	5	-2	-5	5.9*
O=C(COC(=O)/C=C/c1ccc2c(c1)OCO2)NC1CC1	3	7	8	-7	.
Cc1ccc(N=Cc2ccc(N(C)C)cc2)cc1C	3	-5	-2	-6	.
COc1ccc(-c2ccc3c(n2)CCCN3S(=O)(=O)c2ccc(C(F)(F)F)cc2)cc1	0	.	.	.	.
CN(C)c1ccc(C(=O)Nc2nnc(C3=COCCO3)o2)cc1	5.1*	-8	-9	-10	4
COC(=O)c1ccc(N2CCN(S(=O)(=O)c3ccc(C)cc3)CC2)c([N+](=O)[O-])c1	1	-8	-5	-8	.
O=C(Nc1nc2ccccc2[nH]1)c1ccc(Br)o1	4.8*	-2	10	-5	3
CC(C)COc1ccc(C(=O)Nc2ccc(NC(=O)c3ccco3)cc2)cc1	.	-3	-6	-1	.
COc1ccccc1C(=O)N1CCN(C(=O)[C@@H](Cc2ccccc2)NC(=O)[C@H]2O[C@@H](n3cnc(C(N)=O)n3)[C@H](O)[C@@H]2O)CC1	1	.	.	.	.
CC(=O)N1CCCN(Cc2cn(-c3cc(C)ccc3C)nc2-c2ccccc2)CC1	5.0*	-9	3	3	0
Cc1cc(C)nc(NS(=O)(=O)c2ccc(N/C=C3\CCCC3=O)cc2)n1	5.2*	0	-1	-8	5.5*
O=C(NC12CC3CC(CC(C3)C1)C2)c1cnccn1	0	10	4	2	.
O=C(O)CSc1cc(NS(=O)(=O)c2ccc(Cl)cc2)c2ccccc2c1O	9.5*	5	3	7.8*	0	MsrA act confirm=0
COC(=O)c1sc(S(=O)(=O)NCCCN(C)C)c(C(=O)OC)c1C	0	2	4	0	.
O=C(N/N=C/c1cn(-c2ccccc2)nc1-c1ccc2c(c1)OCCO2)c1ccncc1	5.0*	-5	-5	0	1
O=C(O)c1ccc(NC2=C/C(=N/S(=O)(=O)c3cccs3)c3ccccc3C2=O)cc1	62*	-5	1	-2	66*
COc1ccc(Nc2ccc(C(F)(F)F)cc2[N+](=O)[O-])cn1	24*	-2	1	13*	18*	MsrA act confirm=1
CC(=O)c1ccc(NC(=O)c2ccc([N+](=O)[O-])o2)cc1	11*	0	6	9.1*	5.7*	MsrA act confirm=2
Cn1cc(CC(=O)Nc2ccc(Oc3cccnc3)cc2)c2ccccc21	1	.	.	.	.
O=C1C(Cl)=C(Nc2ccc(O)cc2)C(=O)c2ccccc21	17*	0	-8	9.2*	12*	MsrA act confirm=7.0*
CN(CC(=O)Nc1c(Cl)cccc1Cl)C(=O)c1ccccc1SCC(=O)N1CCCC1	-1	-2	0	-1	.
Cc1ccnc(N2C(=O)c3cccc4c([N+](=O)[O-])ccc(c34)C2=O)c1	12*	3	5	0	8.6*
COc1ccc(/C=N/NC2=NS(=O)(=O)c3ccccc32)cc1OC(C)=O	5.4*	-6	-3	15*	4	MsrA act confirm=-4
CCC(C)/C(C)=N/Nc1ccc(S(N)(=O)=O)cc1[N+](=O)[O-] (centres undefined)	7.7*	-14	-11	-8	4
Cc1cccc(NC(=O)CSc2nc3nc4c(cc3c(=O)n2-c2ccccc2)CCCC4)c1	-1	-11	-6	-7	.
